Compounds without any hit were thinned out: in the full panel of roughly 83,000, 20% have a hit.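 The endpoint reported here, percent growth, reads 100 for growth as untreated, 0 for no net growth and -100 for all cells dead.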 Unmarked numbers belong to inactive results. Activity calls are given as the source filed them. How the source made its calls: active means growth percent below 10; inactive means the rest.
The compounds below were run on K-562 leukemia (assay: NCI-60 one-dose screen, 48 h (100 = growth as untreated, 0 = no growth, -100 = all killed)). Conditions: 10 µM unless noted.

SMILES | growth
CCOC(=O)c1c(Nc2ccccc2)nn2c(N)c(C#N)c(-c3ccccc3)nc12 | 48.5%
COC(=O)c1ccc(NC(=S)N2CCc3ccc([N+](=O)[O-])cc3C2)cc1O | 110%
CCCC(=O)NC(c1cccc(N(C)C)c1)c1cc(C)c2cccnc2c1O (centres undefined) | 35.3%
COc1cc(/C=C/C(=O)c2cc(OC)c(OC)c(OC)c2)ccc1Oc1nc(NCCO)nc(N2CCOCC2)n1 | 8.97% (active)
CS(=O)(=O)c1ccc(-n2cc(/C=C/C(=O)c3ccc(NC(=O)CO[N+](=O)[O-])cc3)c(-c3ccc(Cl)cc3)n2)cc1 | 119%
Cc1cc2nc3c4cc(Cl)ccc4n(CC(=O)NCCN(C)C)c3nc2cc1C | -32.9% (active)
Cc1cc2nc3c4cc(Cl)ccc4n(CC(=S)NCCN(C)C)c3nc2cc1C | -43.6% (active)
NS(=O)(=O)c1ccc(Nc2nc(SCC(=O)c3ccc(Cl)cc3)nc3ccccc23)cc1 | 84%
Clc1ccc2oc3c(NCCCN4CCOCC4)c4ccccc4nc3c2c1 | 1.61% (active)
Cc1ccc(/C=C/c2nn3c(-c4ccco4)nnc3s2)cc1C | 97.7%
N=C1CC(=O)NN1C(=O)CSc1nc2sc3c(c2c(=O)n1-c1ccc(Cl)cc1)CCCC3 | 94.6%
O=C(NNc1nc2cc(F)ccc2n2c(CN3CC4(COC4)C3)ccc12)c1cnccn1 | 13.4%
COc1cc2nc(-c3ccc(C)cc3)cc(OCCCNCC3CCCO3)c2cc1OC (centres undefined) | 43.6%
CS(=O)(=O)c1ccc(-c2nc3ccccn3c2C=Nc2ccc(Cl)cc2)cc1 | 23.6%
